Results as given in PubChem BioAssay AID492953 (The Scripps Research Institute Molecular Screening Center, 2010).
About 4,200 (1.2%) of roughly 340,000 compounds were called active. This is one part of a sample in which actives are shown more often than they occur. A number with no mark means an inactive call.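 Rule for the calls: active = inhibition above the mean of all tested compounds plus 3 SD (cut at about 24% in these data); inactive = the rest.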

Target: Platelet-activating factor acetylhydrolase IB subunit alpha2 (Homo sapiens) (UniProt P68402)
Experiment: PAFAH1B2 enzyme inhibitors, primary screen, biochemical, fluorescence polarization, human (AID 492953);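 note: 0% = enzyme with DMSO and 100% = wells lacking PAFAH1B2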
Settings: recombinant PAFAH1B2, FP-rhodamine activity probe, at 3.39 µM, active compounds read high

Chain of Platelet-activating factor acetylhydrolase IB subunit alpha2 (Homo sapiens) (P68402 whole entry, looked up): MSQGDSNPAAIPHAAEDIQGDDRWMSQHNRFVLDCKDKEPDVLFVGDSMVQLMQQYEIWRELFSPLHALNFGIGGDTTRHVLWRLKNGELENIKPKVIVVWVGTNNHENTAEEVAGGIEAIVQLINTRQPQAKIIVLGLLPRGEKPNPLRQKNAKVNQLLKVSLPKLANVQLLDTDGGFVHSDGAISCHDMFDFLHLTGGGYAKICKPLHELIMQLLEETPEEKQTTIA

Row | Compound | inhibition
1 | C/C(=N\OCC(=O)O)c1ccc(Cl)cc1 | 9.56%
2 | Cc1ccsc1-c1nc(CSCC(=O)NCCN2CCCC2)c(C)o1 | 0.8%
3 | Cn1cc(C2OC(=O)c3ccccc32)c2ccccc21 (stereo not drawn) | 0.55%
4 | Cc1ccc(S(=O)(=O)n2oc(=O)c(C3CCCCC3)c2N)cc1 | 30.4% (active)
5 | CCCCNC(=O)N1CCN(S(C)(=O)=O)CC1 | 3.98%
6 | CC(C)NC(=O)Nc1cccc2c1O[C@H](CN(C)S(=O)(=O)c1cccs1)[C@@H](C)CN([C@H](C)CO)C2=O | 6.94%
7 | O=C(O)c1cc(S(=O)(=O)N2CCCCCC2)c(Cl)cc1Cl | 24.3% (active)
8 | CCOc1cc(/C=N/NC(=O)c2cccc(S(=O)(=O)N3CCOCC3)c2)ccc1OCC(=O)N(C)C | 2.5%
9 | CC(=O)c1sc(NC(=O)CCN2C(=O)C3CC=CCC3C2=O)nc1-c1ccccc1 (stereo not drawn) | -3.33%
10 | CC(=O)NC1=NC(=O)CS1 | -3.07%
11 | COc1ccc(C(=O)Nc2cccc(/C=C(/CCC(=O)O)c3nc4ccccc4s3)c2)cc1 | -1.28%
12 | COc1ccc2c(c1)c(=Cc1ccc(N(C)C)cc1)c1cc(-c3ccccc3)[n+](C)n12 | -27.4%
13 | CC(Oc1ccc(Cl)cc1)C(=O)Nc1ncccn1 (stereo not drawn) | 5.55%
14 | COc1ccc(NS(=O)(=O)c2ccc(O)c(C(=O)OCC(=O)NC3CCCCC3)c2)cc1 | 19.8%
15 | CC(=O)COc1ccc2c(-c3ccccc3)cc(=O)oc2c1 | -1.64%
16 | C=CCOc1ccc(/C=N/n2cncn2)cc1OC | 6.27%
17 | Cc1cc(=O)[nH]c(SCc2cc(Cl)ccc2OC(F)F)n1 | 26.4% (active)
18 | Cc1cc(OC(=O)c2ccc(OC(C)C)cc2)c([N+](=O)[O-])c(=O)[nH]1 | 1.4%
19 | COc1ccccc1-c1noc(CSc2nc(C)cc(=O)[nH]2)n1 | 1.01%
20 | O=C(Nc1ccc(F)cc1)C1CCCN(S(=O)(=O)c2ccc(-n3cnnn3)cc2)C1 (stereo not drawn) | 0.34%
21 | COc1cccc(/C=N/Nc2ccc(S(=O)(=O)Nc3ccccc3C(=O)O)cc2[N+](=O)[O-])c1O | 32.2% (active)
22 | O=[N+]([O-])c1ccc(NS(=O)(=O)c2ccccc2)c(Cl)c1 | 1.95%
23 | Oc1cc2c(cc1O)CN(C(=S)NCCc1ccc(Cl)cc1)CCC2 | 63.6% (active)

Row | Compound | inhibition
24 | C=CC[C@@H](CC(=O)N[C@H](CO)Cc1ccccc1)C(=O)N[C@H](C)COC(=O)[C@@H](CC=C)Cc1ccc(F)cc1 | 26.8% (active)
25 | CCOC(=O)N1CCN(c2cc(C)c([N+](=O)[O-])cc2F)CC1 | 6.77%
26 | CCC(CC)COC(=O)C1=C(C)NC(=O)NC1c1ccc([N+](=O)[O-])cc1 (stereo not drawn) | 28.2% (active)
27 | COc1ccc(CC(=O)Nc2nc(-c3ccc(F)c(F)c3)cs2)cc1OC | 4.28%
28 | CC(Oc1ccc(Cl)cc1)c1ccnn1S(C)(=O)=O (stereo not drawn) | 29.6% (active)
29 | CC(NC(=O)CC1SC(N)=NC1=O)c1ccccc1 (stereo not drawn) | 3.61%
30 | CC(=O)N1CCOc2ccc(S(=O)(=O)N3CCN(c4cccc(C(F)(F)F)c4)CC3)cc21 | 3.14%
31 | CN(C)c1ccc(S(=O)(=O)NCC(=O)NCC2CCCCC2)cc1[N+](=O)[O-] | 8.33%
32 | CCC(=O)N1CCC(C(N)=O)(N2CCCCC2)CC1 | -0.67%
33 | Cc1cc[n+](-c2[nH]c(=O)sc2/C=N/NC(=O)c2ccccc2[O-])cc1C | 8.46%
34 | COc1ccc(-c2cc(C(=O)NC(Cc3c[nH]c4ccccc34)C(=O)O)c(C)o2)cc1OC (stereo not drawn) | 9.21%
35 | O=C(Nc1ccccc1)C1CC(=O)n2c(nc3ccccc32)N1 (stereo not drawn) | -1.27%
36 | CCCNC(=O)NC(=O)COC(=O)CC(NC(N)=O)c1ccc(Cl)cc1 (stereo not drawn) | 2.08%
37 | CCOc1ccc(/C(O)=C2/C(=O)C(=O)N(Cc3cccnc3)C2c2ccc(N(C)C)cc2)c(C)c1 (stereo not drawn) | -1.88%
38 | COc1cc(CC(=O)Nc2nc(-c3ccc(F)c(F)c3)cs2)cc(OC)c1OC | 1.73%
39 | COc1ccc(-c2cc(C(F)(F)F)nc(S(C)(=O)=O)n2)cc1OC | -1.46%
40 | C/C(=N\Nc1ccc(Cl)nn1)c1ccccc1O | -0.23%
41 | O=C(c1cccc(S(=O)(=O)N2CCCCCC2)c1)N1CCN(Cc2ccccc2)CC1 | 0.99%
42 | O=C(CC1CCCCC1)NCc1ccccc1 | 2.39%
43 | Cc1ccc(N(CCC(=O)O)S(=O)(=O)c2cccc(C(F)(F)F)c2)cc1 | 19.6%
44 | COCCn1c(Cc2cccn2C)nnc1SCC(=O)Nc1nccs1 | -1.79%
45 | CC1CCC2CCCCC2N1C(=O)c1cc([N+](=O)[O-])cc([N+](=O)[O-])c1 (stereo not drawn) | 24.7% (active)
46 | Cc1cccc(OCCNC(=O)CSc2ccc(C(F)(F)F)cc2[N+](=O)[O-])c1 | 27.4% (active)

Row | Compound | inhibition
47 | Cn1c(Cn2nnc3ccccc32)nnc1SCC(=O)c1ccccc1F | 4.6%
48 | O=c1[nH]c(/C=C/c2cccc(Br)c2)nc2ccccc12 | 1.93%
49 | Cc1ccc(CSc2nc(-c3ccccc3)c(C#N)c(=O)[nH]2)cc1 | 24.4% (active)
50 | Cc1c(C)c2c(OCC(=O)NCCCO)cc3c(c2oc1=O)CCC(C)(C)O3 | 9.23%
51 | CC1(C)Cc2ccccc2-c2[nH]c(=S)[nH]c(=O)c21 | 26.1% (active)
52 | CCOc1ccc(NC(=O)CSc2nc3ccccc3c(=O)n2Cc2cccs2)cc1 | 6.05%
53 | CCN(CC)C(=O)Oc1ccc(Br)cc1C(=O)Nc1ccc(F)c(Cl)c1 | 7.03%
54 | O=C(CN1C(=O)CSC1=O)N1CCCC(Nc2ccc(F)cc2)C1 (stereo not drawn) | -1.15%
55 | O=C(NC1CCN(S(=O)(=O)c2ccc(F)cc2)CC1)c1ccccc1 | 2.57%
56 | CCN(CC)CCn1c2ccc(Cl)cc2c2nc(C)sc21 | -5.01%
57 | Cn1c(=O)c(=O)n(C)c2cc(S(=O)(=O)CCC(=O)N3CCCCC3)ccc21 | 5.13%
58 | C=CCn1c(-c2ccc3[nH]c(C)c(C)c3c2)n[nH]c1=S | -1.88%
59 | COc1ccc(C)cc1NC(=S)Nc1ccccc1SC | 9.46%
60 | Cc1cccc(OCCNC(=S)NC(=O)c2cccnc2)c1 | -2.68%
61 | CC(NC(=O)C1CCCN(S(=O)(=O)c2ccc(-n3cnnn3)cc2)C1)c1ccc(F)cc1 (stereo not drawn) | 26.6% (active)
62 | O=C1CCN(C(=S)NCCc2ccccc2)CC1 | 1.71%
63 | C=CCO/N=C(\C)c1c(O)c(C)c(-c2ccccc2)n(-c2ccccc2)c1=O | 31.5% (active)
64 | C/C=C/c1ccc(OCCCCN2CCC(C)CC2)c(OC)c1 | 2.16%
65 | COc1ccc(-c2c(C)cc3oc(=O)cc(-c4ccccc4)c3c2C)cc1C=O | -1.53%
66 | CC(=O)OCC(=O)C1(O)CCC2C3CC(C)C4=CC(=O)CCC4(C)C3C(O)CC21C (stereo not drawn) | 1.34%
67 | Cc1ccc(C(=O)OCC(=O)NCc2ccc3c(c2)OCO3)s1 | -1.11%
68 | C=C(C)c1cccc(C(C)(C)NC(=O)NC2CCCC2)c1 | 4.81%
